Measurements as given in PubChem BioAssay (NCATS).
Where “and” joins values, the source holds several entries; their conditions need not be identical. Identical values can stand only once. Inconclusive results are not listed. Calls of active or inactive are those of the source. Unless noted, calls follow the shape of the dose curve; as a rule, active = well fitted curve in the direction sought with a large enough effect; inconclusive = small, poorly fitted or top-dose-only effect, or another doubt; inactive = no such curve, though single readings can be large; an effect the other way counts as inactive or inconclusive.

Experiments:
[1] = Cellular Toxicity (caspase-3) BJ (AID 658); conditions: BJ fibroblasts, luminescence, normalized: DMSO 0%, staurosporine 100%; series mostly up to 91.7 µM
Procedure, shortened: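 qHTS, BJ fibroblasts, 1000 cells/well; 5 hr preincubation, 16 hr compound, 37 °C; Caspase-Glo 3/7 reagent, 1 hr RT; luminescence. DMSO = 0%, 10 uM staurosporine = 100%. Hill-equation AC50.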

[2] = Cellular Toxicity (caspase-3) MRC-5 (AID 659); conditions: MRC-5 cells, luminescence, normalized: DMSO 0%, 10 µM staurosporine 100%; series mostly up to 91.7 µM
Procedure, shortened: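 MRC-5 fibroblasts, 1500/well; 16 h cpd, 37 °C; Caspase-Glo 3/7, 1 h RT; lumi read. Norm: DMSO = 0%, 10 uM staurosporine = 100%. Hill-fit AC50 from qHTS conc-response.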

[3] = Cellular Toxicity (caspase-3) Mesangial (AID 660); conditions: mesangial cells, normalized: DMSO 0%, 100 µM tamoxifen 100%; series mostly up to 91.7 µM;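 also: combined caspase 3 and 7 activity read by Caspase-Glo luminescence; cells exposed to compound for 16 h before the caspase read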
Procedure, shortened: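 Caspase 3/7 activation measured by Caspase-Glo 3/7 luminescence (20 min, room temperature) following 16 h exposure of mesangial cells (1000/well); AC50 from Hill-equation fit, normalized to DMSO and 100 uM tamoxifen.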

[4] = Cellular Toxicity (caspase-3) SK-N-SH (AID 661); conditions: SK-N-SH caspase-3 activation, qHTS, DMSO as zero, staurosporine as full; series mostly up to 91.7 µM
Procedure, shortened: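 Caspase 3/7 activation was read by luminogenic substrate cleavage after 16 hour treatment of SK-N-SH cells. Signal was scaled between DMSO and 10 uM staurosporine, and concentration-response data were fitted with the Hill equation for AC50.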

[5] = Cellular Toxicity (caspase-3) H-4-II-E (AID 663); conditions: H-4-II-E rat hepatoma, scaled: DMSO 0%, 100 µM tamoxifen 100%; series mostly up to 92.2 µM
Procedure, shortened: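 H-4-II-E rat hepatoma, 1500 cells/well, 5 hr settle at 37 °C; compound 16 hr, 37 °C, complete medium; Caspase-Glo 3/7, 20 min RT; luminescence. DMSO = 0%, 100 uM tamoxifen = 100%; Hill-equation AC50.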

[6] = Cellular Toxicity (caspase-3) NIH 3T3 (AID 666); conditions: NIH 3T3 caspase-3 activation, apoptosis/toxicity, 0% DMSO, 100% is 100 µM tamoxifen; series mostly up to 92.2 µM;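 also: caspase signal read after 16 h compound exposure; 0% = DMSO basal and 100% = 100 µM tamoxifen stimulation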
Procedure, shortened: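 Caspase-Glo 3/7 luminescence reported caspase activation in 1000 NIH 3T3 cells/well after 16 h compound exposure at 37 C. DMSO set basal and 100 uM tamoxifen set 100% stimulation; concentration-response modeled with the Hill equation for AC50.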

[7] = MultiTox-Fluor Cytotoxicity Assay - LYMP1-001 - Dead Cells (AID 946); conditions: LYMP1-001 lymphoblastoid cells, dead-cell protease fluorescence; series mostly up to 92.2 µM;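 also: 0% = DMSO and 100% = tetraoctylammonium bromide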
Procedure, shortened: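 In this qHTS, 15 uM tetraoctylammonium bromide defined 100% and DMSO defined basal activity. Lymphoblastoid cells (LYMP1-001, 2500 per well) received compound for 16 hr at 37 C before a fluorogenic dead-cell substrate readout at 485/520 nm.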

[8] = Cell Viability - LYMP1-002 - Assay at 16 hr (AID 948); conditions: LYMP1-002 lymphoblastoid cell viability; series mostly up to 92.2 µM;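 also: 0% = DMSO alone and full effect = 92 µM tetraoctylammonium bromide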
Procedure, shortened: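 Human lymphoblastoid cells (LYMP1-002), 2500/well, were preincubated 5 hr at 37 C, then exposed to compounds for 16 hr at 37 C in complete medium. Cellular ATP was read by CellTiter-Glo luminescence after 30 min at room temperature; AC50 from Hill fits.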

[9] = Cell Viability - LYMP1-003 - Assay at 24 hr (AID 963); conditions: LYMP1-003 lymphoblastoid cell viability; series mostly up to 92.2 µM;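 also: plate controls were DMSO only for no effect and tetraoctylammonium bromide positive control for full effect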
Procedure, shortened: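 Concentration-response qHTS: ATP loss measured by CellTiter-Glo luminescence after 24 h compound exposure at 37 C. Cells were LYMP1-003 human lymphoblastoid, 2500 per well. AC50 derived via standard Hill equation modeling.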

[10] = Cell Viability - LYMP1-003 - Assay at 40 hr (AID 964); conditions: LYMP1-003 lymphoblastoid viability; series mostly up to 92.2 µM; also: % is scaled to controls: 0 for no effect and ±100 for the full control effect; nearly all actives have a fitted effect of over 60% in size
Procedure, shortened: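 Viability is taken as cellular ATP, read by CellTiter-Glo luminescence after 40 h of compound exposure at 37 C. Cells: human lymphoblastoid line LYMP1-003 at 2500/well; AC50 values derived by Hill-equation fitting of concentration-response data.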

[11] = Cell Viability - LYMP2-004 (AID 966); conditions: LYMP2-004 lymphoblastoid cell viability, qHTS; series mostly up to 92.2 µM;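 also: plate controls were DMSO only for no effect and tetraoctylammonium bromide control for full effect; nearly all actives have a fitted effect of over 65% in size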
Procedure, shortened: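 AC50 values come from Hill modelling of concentration-dependent loss of intracellular ATP, measured by CellTiter-Glo luminescence. Human LYMP2-004 lymphoblastoid cells (2500/well) were exposed to compound for 24 h at 37 C.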

[12] = Cell Viability - LYMP2-025 (AID 976); conditions: LYMP2-025 lymphoblastoid cell viability; series mostly up to 92.2 µM;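 also: plate controls were DMSO only for no effect and tetraoctylammonium bromide control for full effect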
Procedure, shortened: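 Cytotoxicity read as loss of intracellular ATP (luciferase luminescence) after 24 h compound treatment at 37 C. Uses LYMP2-025 lymphoblastoid cells in 1536-well format; Hill-equation modelling gives AC50; tetraoctylammonium bromide as positive control.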

[13] = Cell Viability - LYMP2-002 (AID 977); conditions: LYMP2-002 lymphoblastoid cell viability, qHTS; series mostly up to 92.2 µM;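 also: plate controls were DMSO only for no effect and 92 µM tetraoctylammonium bromide for full effect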
Procedure, shortened: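 Human lymphoblastoid cells, 2500/well, complete medium; 5 h 37 C settle; compound 24 h 37 C; CellTiter-Glo, 30 min RT; luminescence. Decrease in ATP = cytotoxicity; AC50 via Hill equation.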

[14] = Cell Viability - LYMP2-007 (AID 979); conditions: LYMP2-007 lymphoblastoid cell viability; series mostly up to 92.2 µM;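 also: cells exposed to compound for 24 h before reading; 0% = DMSO only and the negative end = 92 µM tetraoctylammonium bromide; nearly all actives have a fitted effect of over 60% in size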
Procedure, shortened: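 AC50 values come from Hill-equation fits of luminescent intracellular ATP (CellTiter-Glo, 30 min, room temperature) following 24 h compound exposure at 37 C. Cells: LYMP2-007 lymphoblastoid line, 2500 per well, in complete culture medium.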

[15] = Cell Viability - LYMP2-008 (AID 980); conditions: LYMP2-008 lymphoblastoid cell viability, qHTS; series mostly up to 92.2 µM; also: % is scaled to controls: 0 for no effect and ±100 for the full control effect; nearly all actives have a fitted effect of over 60% in size
Procedure, shortened: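 Cytotoxicity determined from ATP-dependent luciferase luminescence (CellTiter-Glo) following 24 h compound exposure of human lymphoblastoid LYMP2-008 cells at 37 C. Concentration-response data fitted to the Hill equation to give AC50.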

[16] = Cell Viability - LYMP2-014 (AID 983); conditions: LYMP2-014 lymphoblastoid cells, viability qHTS; series mostly up to 92.2 µM;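 also: plate controls were DMSO only for no effect and 92 µM tetraoctylammonium bromide for full effect; nearly all actives have a fitted effect of over 50% in size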
Procedure, shortened: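 Intracellular ATP loss, read by luciferase luminescence, measures acute cytotoxicity after 24 h compound exposure of lymphoblastoid LYMP2-014 cells (2500/well, 37 C). Concentration-response data fitted to the Hill equation for AC50.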

[17] = Cell Viability - LYMP2-018 (AID 985); conditions: LYMP2-018 lymphoblastoid cells, viability (qHTS); series mostly up to 92.2 µM;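 also: plate controls were DMSO only for no effect and tetraoctylammonium bromide at 92 µM for full effect; nearly all actives have a fitted effect of over 50% in size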
Procedure, shortened: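 Viability read as CellTiter-Glo luminescence (cellular ATP) after 24 hr compound exposure at 37 C of 2500 LYMP2-018 lymphoblastoid cells/well, pre-plated 5 hr. Hill-equation modelling gave AC50.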

[18] = qHTS assay for small molecule agonists of the antioxidant response element (ARE) signaling pathway measured by Nrf2-dependant transcriptional activity - cell viability counter screen (AID 720653; active = well fitted curve in the direction sought with a large enough effect in the repeat runs; an effect the other way counts as inactive or inconclusive; also: % is scaled to controls: 0 for no effect and ±100 for the full control effect); conditions: ARE-bla HepG2 viability, CellTiter-Glo ATP luminescence, 16 h; hits give low values
Procedure, shortened: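 ARE-bla HepG2 cells treated with compounds for 16 h at 37C; this counter screen measures viability as intracellular ATP by CellTiter-Glo luminescence after 30 min at room temperature.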

[19] = qHTS assay for cell viability of HEK293 cells (AID 743288); conditions: ATP luminescence (CellTiter-Glo), 18 h; max response: hits give low values; also: % is scaled to controls: 0 for no effect and ±100 for the full control effect; nearly all actives have a fitted effect of over 50% in size
Procedure, shortened: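 After 18 h compound exposure at 37 C, parental HEK293 cells (2,000/well) are lysed with CellTiter-Glo and luminescence is read following 30 min at room temperature.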

[20] = qHTS assay for cell viability of the p53RE-bla HCT-116 cell line (AID 743292); conditions: p53RE-bla HCT-116 viability, ATP luminescence, 16 h; series mostly up to 95 µM; also: % is scaled to controls: 0 for no effect and ±100 for the full control effect; nearly all actives have a fitted effect of over 55% in size
Procedure, shortened: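 HCT-116 p53RE-bla cells seeded 4,000/well; 5 h at 37 C; compound (DMSO) added; 16 h at 37 C; CellTiter-Glo added, 30 min RT; luminescence read.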

Clc1ccc2ccccc2c1
inactive: outcome [1] | outcome [2] | outcome [3] | outcome [4] | outcome [5] | outcome [6] | Potency [7] | Potency [8] | Potency [9] | Potency [10] | Potency [11] | Potency [12] | Potency [13] | Potency [14] | Potency [15] | Potency [16] | Potency [17] | max response [18] 4.36% | max response [19] 3.91% | Potency [20]

c1nc[nH]n1
inactive: outcome [1] | outcome [2] | outcome [3] | outcome [4] | outcome [5] | outcome [6] | Potency [7] | Potency [8] | Potency [9] | Potency [10] | Potency [11] | Potency [12] | Potency [13] | Potency [14] | Potency [15] | Potency [16] | Potency [17] | max response [18] 12.8% | max response [19] -0.284% | Potency [20]

CCOc1ccc(N)cc1
inactive: outcome [1] | outcome [2] | outcome [3] | outcome [4] | outcome [5] | outcome [6] | Potency [7] | Potency [8] | Potency [9] | Potency [10] | Potency [11] | Potency [12] | Potency [13] | Potency [14] | Potency [15] | Potency [16] | Potency [17] | max response [18] 1.12% | max response [19] 7.24% | Potency [20]

Nc1ccccc1Cl
inactive: outcome [1] | outcome [2] | outcome [3] | outcome [4] | outcome [5] | outcome [6] | Potency [7] | Potency [8] | Potency [9] | Potency [10] | Potency [11] | Potency [12] | Potency [13] | Potency [14] | Potency [15] | Potency [16] | Potency [17] | max response [18] 8.24% | max response [19] -8.45% | Potency [20]

CCSC(=O)Cl
inactive: outcome [1] | outcome [2] | outcome [3] | outcome [4] | outcome [5] | outcome [6] | Potency [7] | Potency [8] | Potency [9] | Potency [10] | Potency [11] | Potency [12] | Potency [13] | Potency [14] | Potency [15] | Potency [16] | Potency [17] | max response [18] 0.254% | max response [19] -2.01% | Potency [20]

O=NN(CCO)CCO
inactive: outcome [1] | outcome [2] | outcome [3] | outcome [4] | outcome [5] | outcome [6] | Potency [7] | Potency [8] | Potency [9] | Potency [10] | Potency [11] | Potency [12] | Potency [13] | Potency [14] | Potency [15] | Potency [16] | Potency [17] | max response [18] -8% | max response [19] -4.1% | Potency [20]

Cc1ccccc1N
inactive: outcome [1] | outcome [2] | outcome [3] | outcome [4] | outcome [5] | outcome [6] | Potency [7] | Potency [8] | Potency [9] | Potency [10] | Potency [11] | Potency [12] | Potency [13] | Potency [14] | Potency [15] | Potency [16] | Potency [17] | max response [18] -8.44% and 1.06% | max response [19] -10.9% and 0.49% | Potency [20]

CC(=O)[O-].CC(=O)[O-].O.O.O.[Pb+2]
inactive: outcome [1] | outcome [2] | outcome [3] | outcome [4] | outcome [5] | outcome [6] | Potency [7] | Potency [8] | Potency [9] | Potency [10] | Potency [11] | Potency [12] | Potency [13] | Potency [14] | Potency [15] | Potency [16] | Potency [17] | max response [18] -9.67% and 5.41% | max response [19] -11.3% and -5.22% | Potency [20]

CC(C)(C)OO
inactive: outcome [1] | outcome [2] | outcome [3] | outcome [4] | outcome [5] | outcome [6] | Potency [7] | Potency [8] | Potency [9] | Potency [10] | Potency [11] | Potency [12] | Potency [13] | Potency [14] | Potency [15] | Potency [16] | Potency [17] | max response [18] 15% and -27.6% | max response [19] -29% and 2.51% | Potency [20]

[O-][Br+2]([O-])O
inactive: outcome [1] | outcome [2] | outcome [3] | outcome [4] | outcome [5] | outcome [6] | Potency [7] | Potency [8] | Potency [9] | Potency [10] | Potency [11] | Potency [12] | Potency [13] | Potency [14] | Potency [15] | Potency [16] | Potency [17] | max response [18] 3.23% and -1.6% | max response [19] -15.7% and 1.39% | Potency [20]
